Inconclusive results are not listed. Active and inactive are the calls of the source. The calls were made as follows, unless noted: active = hit-call score of the fitted dose curve at least 0.9, where 1 is the maximum; inconclusive = response in the unintended direction; inactive = score below 0.9.
Assays:
[1] = CEETOX_H295R_TESTO_noMTC: CeeTox H295R High-throughput Steroidogenesis Assay for Testosterone (TESTO), maximum tolerated concentration (MTC) filtered results only (AID 2283924; active = hit-call score of the fitted dose curve at least 0.9, where 1 is the maximum; inactive = score below 0.9); conditions: actives raise or lower the signal
Procedure, shortened: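 H295R cells prestimulated 48 h with 10 uM forskolin, then exposed 48 h to chemicals in 0.1% DMSO final. Testosterone in medium quantified by MTBE extraction and HPLC-MS/MS; bidirectional fit versus DMSO, concentrations […] filtered by MTT-based maximum tolerated concentration.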

PGR (gene 5241) [2] = molecular target: PGR (gene 5241) (UniProt P06401); assay: TOX21_PR_BLA_Followup_Agonist_ratio: Tox21 HEK293 Progesterone Receptor (PR) Agonism Beta-lactamase Follow-Up Assay, Ratio (AID 2283933)
Procedure, shortened: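 Agonist-mode follow-up in HEK293T cells carrying a UAS-driven beta-lactamase reporter, grown in 2% charcoal-stripped serum. Compounds act for 16 hr; activity is the ch2/ch1 cleavage ratio, with same-well CellTiter-Glo viability run in parallel.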

PGR (gene 5241) [3] = molecular target: PGR (gene 5241) (UniProt P06401); assay: TOX21_PR_LUC_Followup_Agonist: Tox21 HEK293 Progesterone Receptor (PR) Agonism Luciferase Follow-Up Assay (AID 2283937; active = hit-call score of the fitted dose curve at least 0.9, where 1 is the maximum; inactive = score below 0.9)
Procedure, shortened: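 Agonist mode: reporter cells carrying PR-A and luciferase are treated 16 h with test compounds at 37C. Luciferase induction is measured by luminescence and fitted upward against DMSO.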

PGR (gene 5241) [4] = molecular target: PGR (gene 5241) (UniProt P06401); assay: TOX21_PR_LUC_Followup_Antagonist: Tox21 HEK293 Progesterone Receptor (PR) Antagonism Luciferase Follow-Up Assay (AID 2283938);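 also: curve fitted upward as signal gain over DMSO baseline despite antagonist label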
Procedure, shortened: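 HEK293-PR-A-luc cells were precultured 5 days in medium with 10% charcoal-stripped FBS, seeded 3,000/well, then exposed to compounds in DMSO for 16 h at 37C. Luciferase was read by ONE-Glo luminescence after 30 min at room temperature.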

[5] = molecular target: Thyroid hormone receptor alpha (Rattus norvegicus) + Thyroid hormone receptor beta (Rattus norvegicus) (UniProt P18113+P63059); assay: TOX21_TR_LUC_GH3_Agonist_Followup: Tox21 GH3 Thyroid Hormone Receptor Agonism Luciferase Follow-Up Assay (AID 2283939)
Procedure, shortened: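 Rat GH3 cells (1,500/well) in serum-free assay medium, treated with 15-point series, 92 uM to 5 nM final, for 24 h at 37C. Luciferase via ONE-Glo luminescence; gain of signal fitted against DMSO, T3 positive control.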

THRA (gene 7067) [6] = molecular target: THRA (gene 7067) (UniProt P10827); assay: TOX21_TRA_COA_Agonist_Followup_ratio: Tox21 Thyroid Hormone Receptor alpha Agonism through Coactivator Recruitment Follow-Up Assay, Ratio (AID 2283948; active = hit-call score of the fitted dose curve at least 0.9, where 1 is the maximum; inactive = score below 0.9)
Procedure, shortened: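 Read-out is the 520/495 nm emission ratio (ex 340 nm), scaled between DMSO-only wells as 0% and T3 wells as 100%. It reflects fluorescein-SRC-2 peptide recruitment to GST-TRα LBD detected via terbium anti-GST antibody.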

THRB (gene 7068) [7] = molecular target: THRB (gene 7068) (UniProt P10828); assay: TOX21_TRB_BLA_Agonist_Followup_ratio: Tox21 Thyroid Hormone Receptor beta Agonism Beta-lactamase (BLA) Follow-Up Assay, Ratio (AID 2283954)
Procedure, shortened: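 Human TRβ LBD–GAL4 DBD fusion in GeneBLAzer UAS-bla HEK293T cells; 11 concentrations in triplicate, 18 h at 37°C/5% CO2, T3 as agonist control. CCF4-AM substrate 2 h at room temperature; 460:530 nm ratio fitted for gain of signal versus DMSO.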

THRB (gene 7068) [8] = molecular target: THRB (gene 7068) (UniProt P10828); assay: TOX21_TRB_COA_Agonist_Followup_ratio: Tox21 Thyroid Hormone Receptor beta Agonism through Coactivator Recruitment Follow-Up Assay, Ratio (AID 2283963; active = hit-call score of the fitted dose curve at least 0.9, where 1 is the maximum; inactive = score below 0.9)
Procedure, shortened: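 GST-TRb LBD 5.0 nM + 0.10% BSA + cpd; add fluorescein-SRC-2 200 nM / Tb anti-GST Ab 2 nM; TR-FRET ex 340, em 520:495; norm DMSO 0%, T3 100%.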

[9] = molecular target: Retinoic acid receptor RXR-alpha (Homo sapiens) (UniProt P19793); assay: TOX21_TR_RXR_BLA_Agonist_Followup_ratio: Tox21 Thyroid Hormone Receptor beta Retinoid X Receptor alpha (RXRa) Agonism Beta-lactamase (BLA) Follow-Up Assay, Ratio (AID 2283968)
Procedure, shortened: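 This follow-up tests whether responses seen in the TR GH3 luciferase agonist screen are specific, using a GAL4-driven beta-lactamase reporter for RXRa in HEK293T cells. Compound exposure lasts 16 h; signal is the cleaved/uncleaved substrate ratio.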

[10] = TOX21_TR_RXR_BLA_Agonist_Followup_viability: Viability Assessment in the Tox21 Thyroid Hormone Receptor beta Retinoid X Receptor alpha (RXRa) Agonism Beta-lactamase (BLA) Follow-Up Assay (AID 2283970)
Procedure, shortened: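 In qHTS format, RXRa-bla HEK293T cells (2,500/well) received compound for 16h. ATP content was then measured with CellTiter-Glo, and responses were fitted bidirectionally relative to DMSO controls.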

[11] = TOX21_PR_LUC_Followup_Antagonist_viability: Viability Assessment in the Tox21 HEK293 Progesterone Receptor (PR) Antagonism Luciferase Follow-Up Assay (AID 2283940)
Procedure, shortened: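 Cellular ATP, measured with luciferase-coupled CellTiter-Glo, served as the viability endpoint after HEK293-PR-A-luc cells were exposed to test compounds for 16 h at 37C.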

THRA (gene 7067) [12] = molecular target: THRA (gene 7067) (UniProt P10827); assay: TOX21_TRA_COA_Antagonist_Followup_ratio: Tox21 Thyroid Hormone Receptor alpha Antagonism through Coactivator Recruitment Follow-Up Assay, Ratio (AID 2283953)
Procedure, shortened: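 This follow-up to the GH3 luciferase screen checks specificity in a cell-free format. It measures SRC-2 coactivator peptide binding to TRα LBD by TR-FRET and scores loss of ratio signal relative to DMSO.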

THRB (gene 7068) [13] = molecular target: THRB (gene 7068) (UniProt P10828); assay: TOX21_TRB_BLA_Antagonist_Followup_ratio: Tox21 Thyroid Hormone Receptor beta Antagonism Beta-lactamase (BLA) Follow-Up Assay, Ratio (AID 2283958)
Procedure, shortened: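 In this antagonist-mode follow-up, a stably integrated GAL4-TRβ LBD fusion drives a UAS-beta-lactamase reporter in HEK293T cells. Loss of ratio signal relative to DMSO after 18 h treatment indicates activity; parallel CellTiter-Glo flags cytotoxicity.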

[14] = TOX21_TRB_BLA_Antagonist_Followup_viability: Viability Assessment in the Tox21 Thyroid Hormone Receptor beta Antagonism Beta-lactamase (BLA) Follow-Up Assay (AID 2283961)
Procedure, shortened: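 HEK293T cells stably expressing GAL4-DBD/human TRβ-LBD with UAS-bla reporter, 3,000 cells/well in phenol red-free DMEM, 2% charcoal-stripped FBS. Compounds at 11 concentrations in triplicate, 18 h at 37C/5% CO2; viability by CellTiter-Glo luminescence after 30 min at room temperature.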

THRB (gene 7068) [15] = molecular target: THRB (gene 7068) (UniProt P10828); assay: TOX21_TRB_COA_Antagonist_Followup_ratio: Tox21 Thyroid Hormone Receptor beta Antagonism through Coactivator Recruitment Follow-Up Assay, Ratio (AID 2283967)
Procedure, shortened: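 Test compound was incubated with 5.0 nM GST-TRβ LBD in 0.10% BSA. Then 200 nM fluorescein-SRC-2 peptide and 2 nM terbium anti-GST antibody were added. TR-FRET (520:495 nm) was measured and normalized to DMSO and T3 controls.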

[16] = molecular target: Retinoic acid receptor RXR-alpha (Homo sapiens) (UniProt P19793); assay: TOX21_TR_RXR_BLA_Antagonist_Followup_ratio: Tox21 Thyroid Hormone Receptor beta Retinoid X Receptor alpha (RXRa) Antagonism Beta-lactamase (BLA) Follow-Up Assay, Ratio (AID 2283972)
Procedure, shortened: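 RXRa-UAS-bla HEK293T cells in phenol red-free DMEM with 2% charcoal-stripped FBS; compounds at 11 concentrations in triplicate, 16 h at 37C. LiveBLAzer FRET-B/CCF4-AM substrate 2 h at room temperature; read as 460:530 nm ratio versus DMSO.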

Chain of THRB (gene 7068) (P10828 whole entry, looked up, the tested form may be a part): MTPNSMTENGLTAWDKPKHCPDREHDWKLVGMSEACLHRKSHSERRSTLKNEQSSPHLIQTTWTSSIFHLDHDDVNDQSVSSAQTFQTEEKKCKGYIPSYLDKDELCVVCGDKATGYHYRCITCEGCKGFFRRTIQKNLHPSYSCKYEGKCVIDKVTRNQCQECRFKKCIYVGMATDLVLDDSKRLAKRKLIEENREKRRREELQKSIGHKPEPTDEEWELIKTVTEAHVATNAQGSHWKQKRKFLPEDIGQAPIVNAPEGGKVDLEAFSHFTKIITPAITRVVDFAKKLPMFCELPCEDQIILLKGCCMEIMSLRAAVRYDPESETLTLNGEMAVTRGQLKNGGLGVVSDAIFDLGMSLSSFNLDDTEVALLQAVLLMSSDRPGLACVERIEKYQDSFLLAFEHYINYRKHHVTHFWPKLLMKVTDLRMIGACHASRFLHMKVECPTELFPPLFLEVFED
Chain of THRA (gene 7067) (P10827 whole entry, looked up, the tested form may be a part): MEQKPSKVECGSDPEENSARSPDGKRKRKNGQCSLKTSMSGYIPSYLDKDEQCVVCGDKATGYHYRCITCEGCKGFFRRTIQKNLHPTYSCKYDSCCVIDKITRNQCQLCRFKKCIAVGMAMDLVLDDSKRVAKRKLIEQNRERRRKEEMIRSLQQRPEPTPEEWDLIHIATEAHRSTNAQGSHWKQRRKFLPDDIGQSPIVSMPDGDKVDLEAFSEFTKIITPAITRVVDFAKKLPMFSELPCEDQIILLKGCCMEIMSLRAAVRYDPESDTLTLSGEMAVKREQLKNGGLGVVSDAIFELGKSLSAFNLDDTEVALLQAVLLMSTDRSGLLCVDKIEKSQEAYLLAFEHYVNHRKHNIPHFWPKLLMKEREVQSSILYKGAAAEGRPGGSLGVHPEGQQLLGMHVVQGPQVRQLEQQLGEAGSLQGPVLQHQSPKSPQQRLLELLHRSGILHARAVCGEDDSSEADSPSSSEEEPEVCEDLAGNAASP
Chain of Retinoic acid receptor RXR-alpha (Homo sapiens) (P19793 whole entry, looked up, the tested form may be a part): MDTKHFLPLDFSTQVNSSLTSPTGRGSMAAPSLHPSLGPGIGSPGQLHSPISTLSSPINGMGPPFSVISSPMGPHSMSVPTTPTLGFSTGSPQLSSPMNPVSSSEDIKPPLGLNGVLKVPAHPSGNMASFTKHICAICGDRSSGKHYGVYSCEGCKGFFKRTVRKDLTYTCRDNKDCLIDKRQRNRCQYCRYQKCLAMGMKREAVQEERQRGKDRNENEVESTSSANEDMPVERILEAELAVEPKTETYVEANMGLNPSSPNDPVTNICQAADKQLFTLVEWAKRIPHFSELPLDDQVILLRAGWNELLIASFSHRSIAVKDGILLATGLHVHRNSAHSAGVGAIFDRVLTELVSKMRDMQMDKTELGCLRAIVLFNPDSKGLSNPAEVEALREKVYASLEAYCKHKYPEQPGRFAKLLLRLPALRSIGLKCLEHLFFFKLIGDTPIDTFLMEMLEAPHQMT
Chain of PGR (gene 5241) (P06401 whole entry, looked up): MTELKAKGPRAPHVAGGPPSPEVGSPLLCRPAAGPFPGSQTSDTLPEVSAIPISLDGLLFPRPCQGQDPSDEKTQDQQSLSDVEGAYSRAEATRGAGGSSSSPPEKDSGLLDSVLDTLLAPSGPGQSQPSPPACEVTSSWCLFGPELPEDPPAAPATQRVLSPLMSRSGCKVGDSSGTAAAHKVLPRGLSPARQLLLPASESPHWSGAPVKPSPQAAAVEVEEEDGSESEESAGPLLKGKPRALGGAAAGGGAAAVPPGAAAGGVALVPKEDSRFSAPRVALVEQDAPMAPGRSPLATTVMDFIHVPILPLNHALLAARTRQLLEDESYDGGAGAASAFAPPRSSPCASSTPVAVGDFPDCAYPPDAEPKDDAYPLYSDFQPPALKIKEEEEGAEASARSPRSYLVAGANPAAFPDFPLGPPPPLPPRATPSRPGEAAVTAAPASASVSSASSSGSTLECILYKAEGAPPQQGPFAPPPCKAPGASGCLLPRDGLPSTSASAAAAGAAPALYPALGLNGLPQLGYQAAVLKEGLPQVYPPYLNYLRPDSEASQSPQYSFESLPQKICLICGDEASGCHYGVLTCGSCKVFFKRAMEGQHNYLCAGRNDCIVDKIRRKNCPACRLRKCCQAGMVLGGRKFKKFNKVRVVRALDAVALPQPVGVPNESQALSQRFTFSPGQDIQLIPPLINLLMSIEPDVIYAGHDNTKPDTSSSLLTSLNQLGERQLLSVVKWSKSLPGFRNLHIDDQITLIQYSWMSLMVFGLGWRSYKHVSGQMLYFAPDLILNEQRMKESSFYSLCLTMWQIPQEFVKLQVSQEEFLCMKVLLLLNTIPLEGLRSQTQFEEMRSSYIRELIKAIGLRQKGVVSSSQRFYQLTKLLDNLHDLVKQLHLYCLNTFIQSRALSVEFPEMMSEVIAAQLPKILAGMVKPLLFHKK
Chain of Thyroid hormone receptor alpha (Rattus norvegicus) + Thyroid hormone receptor beta (Rattus norvegicus) (P63059 whole entry, looked up): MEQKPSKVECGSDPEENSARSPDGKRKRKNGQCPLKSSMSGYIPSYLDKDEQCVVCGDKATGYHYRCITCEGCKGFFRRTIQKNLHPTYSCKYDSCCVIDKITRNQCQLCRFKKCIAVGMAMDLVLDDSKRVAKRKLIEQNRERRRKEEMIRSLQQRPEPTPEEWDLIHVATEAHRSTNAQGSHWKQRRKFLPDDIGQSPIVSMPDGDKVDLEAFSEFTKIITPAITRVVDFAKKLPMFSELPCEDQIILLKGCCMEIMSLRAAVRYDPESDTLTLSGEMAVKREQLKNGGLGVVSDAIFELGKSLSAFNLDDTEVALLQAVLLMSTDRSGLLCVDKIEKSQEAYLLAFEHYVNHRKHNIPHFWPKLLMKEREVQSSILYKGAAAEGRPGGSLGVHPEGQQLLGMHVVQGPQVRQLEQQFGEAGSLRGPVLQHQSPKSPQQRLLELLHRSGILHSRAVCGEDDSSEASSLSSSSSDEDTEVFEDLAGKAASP
Chain of Thyroid hormone receptor alpha (Rattus norvegicus) + Thyroid hormone receptor beta (Rattus norvegicus) (P18113 whole entry, looked up): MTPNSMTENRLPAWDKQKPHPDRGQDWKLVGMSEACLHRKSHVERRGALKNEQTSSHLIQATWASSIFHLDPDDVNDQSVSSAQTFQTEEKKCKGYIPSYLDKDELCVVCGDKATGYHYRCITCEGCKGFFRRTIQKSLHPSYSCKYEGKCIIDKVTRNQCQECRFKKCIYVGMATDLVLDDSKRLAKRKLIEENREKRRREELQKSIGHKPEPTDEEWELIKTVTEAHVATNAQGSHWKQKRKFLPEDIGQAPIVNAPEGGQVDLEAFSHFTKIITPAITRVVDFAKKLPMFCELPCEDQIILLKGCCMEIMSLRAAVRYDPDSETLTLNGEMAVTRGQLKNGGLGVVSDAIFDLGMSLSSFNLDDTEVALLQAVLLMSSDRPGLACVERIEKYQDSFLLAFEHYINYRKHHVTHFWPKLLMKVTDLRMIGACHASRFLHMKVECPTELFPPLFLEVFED

Cc1cc(CCN2CCN(c3nsc4ccccc34)CC2)cc2c1NC(=O)CC2(C)C
outcome [1]: inactive

CC[C@H](c1ccc(O)cc1)[C@@H](CC)c1ccc(O)cc1
outcome (PGR (gene 5241) [2]): inactive | outcome (PGR (gene 5241) [3]): inactive | AC50 (PGR (gene 5241) [4]): 16200 nM (active)

c1ccc2cc3c(ccc4ccccc43)cc2c1
outcome (PGR (gene 5241) [2]): inactive | outcome (PGR (gene 5241) [3]): inactive

CC(C)(C)c1cc(C(C)(C)C)c(O)c(C(C)(C)C)c1
outcome [5]: inactive | outcome (THRA (gene 7067) [6]): inactive | outcome (THRB (gene 7068) [7]): inactive | outcome (THRB (gene 7068) [8]): inactive | AC50 [9]: 59600 nM (active) | outcome [10]: inactive

O=C(O)Cc1cc(I)c(Oc2cc(I)c(O)c(I)c2)c(I)c1
AC50 [5]: 6.68 nM (active) | AC50 (THRA (gene 7067) [6]): 276 nM (active) | AC50 (THRB (gene 7068) [7]): 24.2 nM (active) | AC50 (THRB (gene 7068) [8]): 246 nM (active) | AC50 [9]: 31500 nM (active) | outcome [10]: inactive

C[C@@H]1C[C@H]2[C@@H]3CCC4=CC(=O)C=C[C@]4(C)[C@@]3(F)[C@@H](O)C[C@]2(C)[C@@]1(O)C(=O)COP(=O)(O)O
outcome [11]: inactive

C#C[C@]1(O)CC[C@H]2[C@@H]3CCC4=CC(=O)CC[C@@H]4[C@H]3CC[C@@]21C
outcome (THRA (gene 7067) [12]): inactive | outcome (THRB (gene 7068) [13]): inactive | outcome [14]: inactive | outcome (THRB (gene 7068) [15]): inactive | outcome [16]: inactive
